This is a sample that favours compounds with a hit; in the whole collection about 9.6% have one here.
USP30 block – inhibitors of human USP30 deubiquitinase | Q70CQ3 | purified USP30, Ub-rhodamine cleavage fluorescence | inhibition, % at 25 µM | hit rate 5.3% among 47,000 | AID 1645860
Target sequence (Q70CQ3 whole entry, looked up): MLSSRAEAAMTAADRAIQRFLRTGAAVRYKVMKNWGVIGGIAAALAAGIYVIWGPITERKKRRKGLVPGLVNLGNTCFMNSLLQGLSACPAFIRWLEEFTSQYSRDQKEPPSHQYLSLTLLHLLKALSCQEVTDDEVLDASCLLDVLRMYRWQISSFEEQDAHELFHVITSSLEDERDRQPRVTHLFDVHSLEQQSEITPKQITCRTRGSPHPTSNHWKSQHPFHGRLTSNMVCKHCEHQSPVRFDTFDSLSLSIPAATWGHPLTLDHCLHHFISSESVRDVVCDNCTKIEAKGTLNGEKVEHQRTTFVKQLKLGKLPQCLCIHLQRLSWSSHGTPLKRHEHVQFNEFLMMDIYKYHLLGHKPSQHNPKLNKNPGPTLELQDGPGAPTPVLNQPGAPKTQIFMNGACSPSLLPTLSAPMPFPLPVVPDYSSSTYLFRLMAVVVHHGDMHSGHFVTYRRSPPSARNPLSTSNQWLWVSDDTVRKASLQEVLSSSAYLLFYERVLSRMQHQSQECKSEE
USP17 block – inhibitors of human USP17 deubiquitinase; A8MUK1; purified USP17, Ub-rhodamine cleavage fluorescence, 3 h; inhibition, % at 50 µM; hit rate 6.5% among 47,000
Of the large screens only hits and unclear results are named; the others gave an inactive call. Cut-off read from the data, not from the text of the source: active = inhibition above about 30%; inactive = the rest.

COc1ccccc1C1OCCn2c(-c3ccccc3)c3c(=O)n(C)c(=O)n(C)c3c21 (stereo not drawn)	none
CC(NC(=O)c1ccc2ccccc2n1)c1ccccc1 (stereo not drawn)	USP30 block 44.0
O=C(COc1ccc(Cl)cc1)NCc1nnc(SCC(=O)NCc2ccc3c(c2)OCO3)o1	USP17 block 70
O=C(Cn1c(=O)n(CC(=O)NC2CCCC2)c(=O)c2ccccc21)Nc1ccc(Br)cc1	USP30 block 41.3, USP17 block 37.8
C[C@@H]1C(=O)OC2[C@H](O)C34[C@H]5C[C@@H](C(C)(C)C)C36[C@@H](OC(=O)[C@@H]6O)O[C@@]4(C(=O)O5)[C@]21O (stereo partly drawn)	none
O=C(Cn1ccc2ccn(Cc3ccccc3)c2c1=O)Nc1ccccc1Cl	USP17 block 33
COc1cccc(/C=C/c2nc(C#N)c(N3CCN(C(=O)c4cccs4)CC3)o2)c1	USP30 block 52
CC(C)c1ccc(-c2cnc3sc(NCCc4ccccn4)nn23)cc1	none
COc1ccc2c(C)c(CCC(=O)N3CCN(c4ccccc4)CC3)c(=O)oc2c1	none
O=C(NC1CC1)c1ccc(-c2nnc3ccc(NC(=O)C4CCC4)cn23)cc1	none
Cc1nn(-c2ccccc2)c(C)c1NC(=O)c1cnn(Cc2ccccc2)c1	none
COc1ccc(CCNC(=O)c2cc3c(s2)-c2ccccc2OC3)cc1	USP17 block 36.8 (no result: USP30 block)
O=S1(=O)NC(=NCCc2cccc(F)c2)c2ccccc21	USP30 block 34, USP17 block 49
CC(C)C(=O)N1CCC2(CCN2Cc2ccc(F)cc2)C1 (stereo not drawn)	none
CCOc1ccc2c(c1)c(=O)c(C(=O)c1ccc(C)cc1)cn2CC(=O)Nc1ccc(C)cc1	none
COc1ccc(CNC(=O)Cn2cnc(S(=O)(=O)N3CCCC3)c2)cc1	none
Cc1sc(-c2ccno2)cc1S(=O)(=O)N1CCc2ccccc2C1	none
CCCc1cc(=O)n2[nH]c(-c3sccc3-n3cccc3)cc2n1	none
CCN(CC)c1ccc2ccc(C(=O)N3CCN(c4ccncc4)CC3)cn12	USP30 block 36
Fc1ccc(F)c(-c2nnc(-c3ccc(-n4ccnc4)nc3)o2)c1	USP17 block 47
CCOc1ccccc1NC(=O)NC1Cc2ccccc2C1	none
Cc1ccc(-c2cc(C(=O)N(Cc3ccc(C)o3)C3CCS(=O)(=O)C3)no2)cc1 (stereo not drawn)	none
O=S(=O)(c1cccc2cccnc12)N1CCN(c2ccc(F)cc2)CC1	USP30 block 30
CCOc1ccc2[nH]c(=O)c(-c3nc4ccc(C)cn4c3NCc3ccccc3)cc2c1	USP17 block 48.5
Cn1c(CCN2CCN(c3ccccn3)CC2)nc2cc(NC(=O)c3ccco3)ccc21	none
COCCN1CCCC12CCN(C(=O)c1ccccc1C)CC2	none
O=C(O)c1ccc(C(=O)Nc2ccc(SCC(=O)N3CCc4ccccc43)cc2)c(C(=O)O)c1	none
Cc1cccc(C(=O)Nc2ccccc2Sc2nc3c(c(=O)n(C)c(=O)n3C)n2C)c1	USP30 block 71, USP17 block 33
COc1cc(OC)c(NC(=O)c2cc(-c3ccccn3)n[nH]2)cc1Cl	none
CN1C(=O)COc2ccccc2CCCC[C@@H]2[C@H]1CCCN2C(=O)c1n[nH]c2c1CCC2	USP30 block 30.8
N#Cc1ccc(C(=O)Nc2ccc3c(N4CCCC4)ncnc3c2)cc1	USP17 block 31.3
O=C(Cc1ccccc1)N1CCOC2(COCCN(c3ncccn3)C2)C1 (stereo not drawn)	none
O=C1COc2ccc(C(=O)N3CCc4ccccc4C3)cc2N1	none
CC1CCN(Cc2nnc(-c3cn(CC(=O)N4CCCCCC4)c4ccccc34)o2)CC1	none
O=C1CCCC2=C1C(c1ccc(C(=O)O)cc1)n1ncc(C(=O)Nc3ccccc3)c1N2 (stereo not drawn)	none
N#CC1(NC(=O)CN2CCCCC2Cn2cccn2)CCCC1 (stereo not drawn)	none
O=c1c2ccccc2c(-c2nc(-c3cccnc3)no2)cn1-c1ccc(F)cc1	none
COc1cccc(NC(=O)c2cc(-c3ccccc3)n[nH]2)c1	none
O=C(c1ccccc1)N1CCS(=O)(=O)[C@@H]2CCN(Cc3ccccc3)CC[C@@H]21	none
NS(=O)(=O)c1ccc(CCNC(=O)CSc2nc3ccccc3c(=O)n2CCC(=O)N2CCN(c3ccccc3)CC2)cc1	none
CCN1C[C@H]2C3(CCN(C(=O)NC)CC3)CC[C@@]2(C(=O)N2CCCC2)C1	none
O=C(Cn1cc(-c2ccccc2)c2ncn(C3CC3)c(=O)c21)NCc1ccc2c(c1)OCO2	none
COc1ccc(NC(=O)C(=O)NCc2cccnc2)c(OC)c1	none
COc1ccc(Nc2nc(N3CCN(C)CC3)nc3c2C(=O)CC(C)(C)C3)cc1	none
CC1CCCN(S(=O)(=O)c2ccc(-n3cnc(C(=O)NC4CC4)c3)nc2)C1 (stereo not drawn)	USP30 block 32, USP17 block 45
Cc1cc(C)c2cc(CN(CCc3ccccc3)C(=O)Nc3ccccc3)c(=O)[nH]c2c1	USP17 block 62
COc1ccc(C2CC(=O)c3cnc(NCc4ccco4)nc3C2)cc1OC (stereo not drawn)	none
Cc1ccc(NC(=O)c2nn(C)c3ccccc3c2=O)cc1	none
CCn1cc2c(n1)c(=O)n(Cc1ccccc1)c(=O)n2CC(=O)Nc1ccc(C(C)C)cc1	USP17 block 40
O=C1NCc2ccccc2CC12CCCCN2Cc1ccnc2ccccc12 (stereo not drawn)	none
O=C(NCCC1=CCCCC1)c1cnn2c3c(cnc12)CCCCCC3	USP30 block 37.8
CC(C)(C)c1ccc(NC(=O)CCn2ccc(=O)[nH]c2=O)cc1	USP30 block 39.8
O=C(Nc1ccccc1F)c1cncc(NS(=O)(=O)c2ccccc2)c1	none
O=C(NCc1noc(CCc2ccccc2)n1)C1CCCCC1	none
Cc1cc(=O)oc2cc(NC(=O)c3ccc4c(=O)n5c(nc4c3)CCCC5)ccc12	none
Cc1cccc(CNC(=O)CC2c3ncccc3C(=O)N2c2ccccc2)c1 (stereo not drawn)	none
Cc1cncc(C2CCCN(C(=O)c3ccc4nc[nH]c4c3)C2)n1 (stereo not drawn)	none
O=C(CCN=C1NS(=O)(=O)c2ccccc21)Nc1cccc(-c2nnc3n2CCCCC3)c1	none
O=C(Nc1ccccc1)c1csc(-c2ccc3c(c2)CCO3)n1	none
O=C(C[n+]1cc(-c2ccc(F)cc2)n2c1CCC2)c1cccs1	none
CCC1(C)Cc2c(sc3nc(SC)nc(SCCN4C(=O)c5ccccc5C4=O)c23)CO1 (stereo not drawn)	none
O=C(O)c1cnn2c3c(cnc12)CCCCCC3	none
N#Cc1cccc(NC(=O)C(Cc2c[nH]c3ccccc23)NC(=O)c2cccs2)c1 (stereo not drawn)	USP30 block 33.3
N#C/C(=C\c1cn(CCC(N)=O)c2ccccc12)c1nc2ccccc2[nH]1	USP17 block 40
COc1ccc(C(=O)NCc2ccc(-n3ccnc3)cc2)cc1	none
COc1ccc(-n2c(C)cc(C(=O)CSc3nncn3-c3ccccc3OC)c2C)cc1	USP17 block 33.6
COc1ccccc1-c1cc2n(n1)CCN(C(=O)c1cc3ccccc3n1C)C2	none
CCc1ccc(NC(=O)Cn2c(=O)n(C)c(=O)c3nscc32)cc1	USP17 block 39
COc1cccc(CNC(=O)CCC2=NS(=O)(=O)c3ccccc3N2)c1	none
COc1ccc(C)cc1NC(=O)C(OC(=O)c1cc(S(=O)(=O)N2CCOCC2)ccc1C)c1ccccc1 (stereo not drawn)	none
Cc1ccc(Cc2nc(-c3ccc(-n4ccnc4)nc3)no2)cc1	none
COc1ccc(CC(=O)N2CCc3nc(N4CCCCC4)[nH]c(=O)c3C2)cc1	none
